Test results reported in PubChem BioAssay (NCATS).
Results filed as inconclusive are left out. A number with no mark means an inactive call. Activity calls are given as the source filed them. Calls come from the whole dose curve; as a rule, active = well fitted inhibition curve with a large enough effect; inconclusive = small, poorly fitted or top-dose-only effect; inactive = flat fitted curve, though single readings scatter.

These molecules were tested against Aldehyde dehydrogenase, mitochondrial (Homo sapiens) (UniProt P05091) (assay: qHTS for Inhibitors of the Aldehyde Dehydrogenase Family (ALDH2) Primary screen (AID 2061308;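 note: plate controls were vehicle for no effect and reference inhibitor for full effect; nearly all actives have a fitted effect of over 55% in size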)). Conditions: ALDH2 enzyme inhibition qHTS, 1536-well; series mostly up to 56 µM; activity change, negative = inhibition: at the top concentration.
`CCCn1c(C)nc2c(NCCN3CCCC3)nc(C)nc21` was tested, and the “activity change, negative = inhibition” value was 10.7%.
For `Cc1cc(-c2nc(Nc3ccc(F)c(F)c3)c3ccccc3n2)cc(C)n1`, the “activity change, negative = inhibition” value was 11%.
For `O=C1CCc2cc(S(=O)(=O)Nc3ccncc3)ccc2N1`, the “activity change, negative = inhibition” value was -5.99%.
With `O=C(Cc1nnc(-c2nc3ccccc3[nH]2)o1)Nc1cc(C(F)(F)F)ccc1Cl` the “activity change, negative = inhibition” value was -18.9%.
`COc1ccc2[nH]c(=O)c3c(c2c1)OC(C)(C)C=C3` was tested, and the “activity change, negative = inhibition” value was -1.58%.
In the case of `CN(Cc1cccs1)c1ncnc2ccc(-c3ccc4c(c3)OCO4)cc12`, the “activity change, negative = inhibition” value is reported as 17.2%.
`Cc1nnc(-c2cnn(C)c2N)n1CCCn1cccc1` was tested, and the “activity change, negative = inhibition” value was -3.69%.
With `CCCCCC1CCC(C(=O)Nc2ccc(S(=O)(=O)Nc3nccs3)cc2)CC1` (configuration not stated) the “activity change, negative = inhibition” value was 13%.
In the case of `COc1cccc(CCN2C(=O)c3ccccc3NC2c2ccc(OC)c(COc3c(C)cc(NC(C)=O)cc3C)c2)c1` (configuration not stated), the “activity change, negative = inhibition” value is reported as -12%.
`Cc1cccc(CNc2ncnc3ccc(-c4ccccc4Cl)cc23)c1` was tested, and the “activity change, negative = inhibition” value was -0.468%.
In the case of `O=C1CCc2cc(S(=O)(=O)Nc3cccc(Br)c3)ccc2N1`, the “activity change, negative = inhibition” value is reported as 7.17%.
For `CC(C)(C)OC(=O)NCc1nnc(C(C(=O)OCc2ccccc2)c2ccccc2)s1` (configuration not stated), the “activity change, negative = inhibition” value was -0.0554%.
For `O=C1CCCC2=C1C(c1[nH]ncc1Cl)NC(=NCCc1ccccc1)N2` (configuration not stated), the “activity change, negative = inhibition” value was 8.29%.
`O=S(=O)(c1ccc2c(c1)OCCO2)N1CCN(S(=O)(=O)c2ccc3c(c2)OCCO3)CC1` was tested, and the Potency was “inactive”.
In the case of `Cc1nc(NC2CCCCC2)c2nc(-c3ccccc3)n(CCCN3CCCCC3C)c2n1` (configuration not stated), the “activity change, negative = inhibition” value is reported as 13.7%.
With `O=C(Nc1ccc(O)c2ncccc12)c1ccccc1F` the “activity change, negative = inhibition” value was 1.88%.
In the case of `Cc1cc(C)nc(NC(=S)N2CCN(c3cc(Cl)cc(C(F)(F)F)c3)CC2)c1`, the Potency is reported as “inactive”.
